Sampled rows, rich in hits. Any-hit rate of the full collection: about 21%.
Pf growth 96h: Primary qHTS for delayed death inhibitors of the malarial parasite plastid, 96 hour incubation | Potency, µM (titrated, usually from 28.7 µM), without a hit: top-dose activity change, negative = inhibition, hits mostly inhibitors | 320,000 compounds, 6.9% hits | AID 504834, 2011 | P. falciparum luciferase reporter growth, 96 h; note: potency is the fitted concentration of half-maximal effect; % is set by controls: 0 for no effect and ±100 for the full control effect
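96 h incubation, 37 C, 5% CO2, of luciferase-reporter P. falciparum-infected RBCs (2% hematocrit, 0.05% parasitemia final) with test compounds; endpoint luminescence.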
CHX counter: Cycloheximide Counterscreen for Small Molecule Inhibitors of Shiga Toxin; cell reporter, cycloheximide protein synthesis inhibition counterscreen; max response, %; 300,000 compounds, 12% hits; in the data active = max response mostly above about 13%, no sharp cut-off; inactive = mostly below about 14%; note: read at 38.3 µM for the half of the compounds with a filed dose; 0% is about no effect
Pf growth 48h: Primary qHTS for delayed death inhibitors of the malarial parasite plastid, 48 hour incubation; P. falciparum luciferase growth in erythrocytes, 48 h; Potency, µM (top dose mostly 28.7 µM), for the others: top-dose activity change, negative = inhibition, usual class: inhibitors; 310,000 compounds, 5.9% hits; note: potency is the fitted concentration of half-maximal effect; % is set by controls: 0 for no effect and ±100 for the full control effect
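Luciferase-expressing parasites in RBCs, 2% Hct / 0.1% parasitemia final; RPMI 1640 + 0.5% Albumax; 37 C, 5% CO2, one generation; luminescence read-out, lower signal = inhibition.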
NS1 function inh: qHTS Assay for Inhibitors of Influenza NS1 Protein Function. Potency, µM (titrated, usually from 46.1 µM), for inactives: at the top dose activity, positive = more growth. 270,000 compounds, 0.4% hits. AID 2326, 2010; calls by dose curve; note: potency is the fitted concentration of half-maximal effect; actives are rising curves; nearly all actives have a fitted effect of over 50% in size
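OD600 was taken as the measure of yeast growth restored by compound in an NS1-expressing S. cerevisiae strain. Cells had been washed out of glucose medium and diluted 1:100 into galactose -URA medium, pH 6.0.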
Shiga inhibitor: A qHTS for Small Molecule Inhibitors of Shiga Toxin; Vero cells, Shiga toxin protein synthesis inhibition reporter; 290,000 compounds, 9.2% hits; inhibition, % at 38.7 µM; AID 2315, 2010; in the data active = inhibition mostly above about 28%, no sharp cut-off; inactive = mostly below about 43%; note: 0% is about no effect
* hit, by the source's call; ? = inconclusive; · = not tested or not shown; [ ] = remark or other dose. Unless noted, calls come from the whole dose curve; as a rule, active = well fitted inhibition curve with a large enough effect; inconclusive = small, poorly fitted or top-dose-only effect, or another doubt; inactive = no such curve, though single readings can be large or run the other way.

SMILES	Pf growth 96h	CHX counter	Pf growth 48h	NS1 function inh	Shiga inhibitor
CC(C)Cc1nnc(NC(=O)CCC(=O)N2CCN(c3ccc(Cl)cc3)CC2)s1	?	-2.9	-8.5%	11.1%	-6.9
O=C(CN1C(=O)C(c2ccccc2)Oc2cccnc21)NCc1ccccc1F (centres undefined)	9.28µM*	16.7	?	4.4%	8.6
COc1cccc2sc(N)nc12	22.5%	·	30.3%	·	·
Cc1ccc(CNS(=O)(=O)c2ccc(F)c(F)c2)n1C	2.6%	1.4	-0.9%	10.4%	4.4
CSc1ccccc1OCc1cc(C(=O)N(C)C(C)c2ccccn2)no1 (centres undefined)	?	11.4	4.9%	-3.5%	15.8
C/[N+]([O-])=C\c1cccc(OCCN2CCN(c3ncc(C(F)(F)F)cc3Cl)CC2)c1	6.0%	-5.9	15.1%[0.00184 µM]	-4.6%	-5.5
C=CCNC(=O)C1CCN(c2nc(C)cc(-c3ccccc3)n2)CC1	-21.4%[5.75 µM]	35.6*	?	-37.7%	131.6*
C=C(C)CNC(=S)N/N=C(\C)c1ccc(Cl)s1	?	2.0	11.7µM*	-17.8%	15.1
CCC(c1nnnn1CCc1ccccc1)N1CCN(c2ccc(OC)cc2)CC1 (centres undefined)	-22.9%	-3.7	-20.7%	-7.9%	40.0
CCCCN(CCCC)C(=O)c1ccccc1NC(=O)CN1C(=O)c2ccccc2C1=O	31.8%	-1.4	17.2%	-2.3%	-21.3
COc1cc2ccccc2cc1C(=O)NC(=S)Nc1cccc(C(=O)O)c1C	14.4%	2.1	10.8%	-1.3%	9.1
COc1ccc(NC(=O)c2scc(S(=O)(=O)C(C)C)c2N)cc1	243.6%	34.6*	146.4%	-2.3%	74.8*
O=C(COc1ccccc1)Nc1ccc2c(c1)Cc1cc(NC(=O)COc3ccccc3)ccc1-2	?	-3.6	-6.4%	3.8%	20.0
CCCn1c(SCC(=O)N2CCCC(C)C2)nnc1-c1cccnc1 (centres undefined)	-2.1%	-1.4	14.4%	3.3%	19.5
Cc1ccc(NC(=O)CCS(=O)(=O)c2ccccc2)cc1S(=O)(=O)N1CCOCC1	?	-2.0	-19.8%	·	9.5
Cc1cc(NC(=O)CNCC(c2ccccc2)N(C)C)c([N+](=O)[O-])cc1C (centres undefined)	-26.4%	-1.8	-16.1%	0.6%	-13.9
CSC1=N/C(=C\c2ccc(F)cc2)C(=O)S1	?	7.5	41.8%	-19.7%	-17.5
CCOc1cc(CN2CCC(CO)(Cc3cccc(C(F)(F)F)c3)CC2)ccc1OC	10.4µM*	-3.5	?	-0.6%	-14.3
CCOC(=O)c1cc(CC)sc1NC(=O)C1CC1	·	-2.5	-16.5%	-22.9%	22.4
COc1ccc(-n2ncc3c(NCc4cccnc4)ncnc32)cc1	213.1%	52.2*	·	-2.3%	85.9*
Cc1cc(OCC(=O)N(C(C)C)C(C)C)ccc1Cl	51.0%	-1.0	?	·	9.2
N#Cc1cnn2ccn(C3OC(CO)C(O)C3O)c12 (centres undefined)	-13.7%	-4.9	?	-1.7%	-7.2
CCOc1ccccc1Oc1cn[nH]c1-c1ccc(OCC(=O)NN)cc1O	13.1µM*	-1.4	·	?	-8.6
CSc1ccc(CN2CCC(CO)(CCOc3ccccc3)CC2)cc1	-26.2%	-0.6	?	-22.2%	-2.8
COc1cccc(CN2C(=O)C(C)N(C(=O)c3ccccc3)c3ccccc32)c1 (centres undefined)	10.4µM*	-0.5	?	-5.1%	5.3
SMILES	Pf growth 96h	CHX counter	Pf growth 48h	NS1 function inh	Shiga inhibitor
Cc1c(NC(=O)c2ccc(NC(=O)C3CC3)cc2)cccc1C(=O)O	9.2%	-4.4	82.4%	4.7%	-6.0
O=C(Nc1ccccn1)c1ccc2c(c1)OCO2	-4.4%	36.1*	360.5%	·	44.0*
COC(=O)c1c(C(=O)OC)c(-c2ccc(OC)cc2)n2c1CCC2	-13.8%	-8.7	-18.4%	-2.1%	-3.7
O=C(COc1ccc(Br)cc1Br)NC(=S)Nc1cccc(CO)c1	198.7%	97.4*	184.2%	-4.8%	86.6*
Cc1cc(C)nc(SCC(=O)NC2=NN=C(c3ccc(Br)cc3)CS2)n1	?	-3.2	?	-47.8%	-16.0
O=C(/C=C/c1cccc(C(F)(F)F)c1)Nc1cccc(C(F)(F)F)c1	?	-1.6	7.38µM*	-68.3%	19.2
Cc1cccc(OCC(=O)N2CCc3ccccc3C2)c1	?	26.7*	0.0%	-14.5%	33.4*
CCn1c(SCc2cccc(F)c2)nnc1-c1ccncc1	-20.6%	-6.8	-12.4%	2.0%	30.6
CCc1noc(C)c1C(=O)NNC(=O)c1ccccc1Cl	5.3%	·	20.8%	·	·
COc1ccc(C(=O)N(C)C(C)c2ccon2)cc1OC1CCN(C(C)C)CC1 (centres undefined)	?	1.2	9.3%	6.9%	-23.3
Cc1cccc(OCC(=O)NC(C)C(=O)N/N=C/c2c(OCc3ccccc3)ccc3ccccc23)c1 (centres undefined)	·	6.5	6.57µM*	0.0%	14.4
CNC(=O)NC(=O)C(OC(=O)CCNS(=O)(=O)c1ccccc1)c1ccccc1 (centres undefined)	2.5%	-2.5	?	7.9%	14.7
O=C(CCN1C(=O)c2ccccc2S1(=O)=O)Nc1ccc(C(=O)O)cc1	10.4µM*	0.9	35.8%	3.3%	-3.2
Cc1cccc(OCCNc2ccc(C(F)(F)F)cc2[N+](=O)[O-])c1	7.5%	9.3*	22.0%	3.1%	-4.9
CN1CCN(c2ccc(Cl)cc2NC(=O)CN2C(=O)NC(C)(c3ccccc3)C2=O)CC1 (centres undefined)	?	·	2.94µM*	·	·
COCCCNC(=O)C1CC(=O)N(C2CCCC2)C1 (centres undefined)	10.4µM*	-8.4	2.0%	-1.0%	-23.0
COC(=O)c1cc(OC)c(OC)cc1NC(=S)Nc1cccc(Cl)c1	13.1µM*	-2.1	3.3%	-7.1%	14.4
COCCNC(=O)CSc1nc2cc(OC)c(OC)cc2c(=O)n1CCC1=CCCCC1	58.3%	-1.2	14.8%	?	-7.4
COc1ccc(-c2cc(C(=O)NCc3ccc(Cl)cc3)no2)cc1OC	23.0%	-4.8	7.2%	0.0%	-6.4
Cc1cc(C)c(O)c(-c2cc(C(=O)Nc3cccnc3)[nH]n2)c1	2.94µM*	29.5*	2.94µM*	0.8%	98.0*
NC(=O)c1ccc(Oc2ccc(C(N)=O)cc2)cc1	?	-2.8	15.4%	-4.2%	-6.9
Oc1c(C=Nc2ccc(Cl)cn2)sc2ccccc12	12.1%	28.6*	200.9%	-30.9%	14.0*
COc1ccc(/C=N/NC(=O)c2cc(-c3cccn3C)n[nH]2)cc1OC	1.85µM*	-3.0	13.1µM*	23.6%	-12.3
CS(=O)(=O)N(CC(=O)N1CCCCCC1)c1cc(Cl)ccc1Cl	?	-2.8	-4.3%	-7.2%	·
CSc1cccc(NC(=O)/C=C/c2cccc(Cl)c2)c1	38.2%	72.0*	29.6%	-116.8%	143.4*
CSc1ccccc1C(=O)Nc1ccccc1C(=O)NC(C)C	90.0%	0.8	-17.3%	-7.7%	8.9
